High-throughput results deposited in PubChem by National Center for Advancing Translational Sciences (NCATS).
DT40 TDP1 no CPT: qHTS for Inhibitors of human tyrosyl-DNA phosphodiesterase 1 (TDP1): qHTS in cells in absence of CPT; DT40 Tdp1-/- hTDP1 cells, no CPT, ATP luminescence, 48 h; Potency, µM (doses to about 46.2 µM), inactives show top-dose activity change, negative = growth inhibition, hits mostly inhibitors; 420,000 compounds, 15% hits; AID 686978, 2013; also: potency is read from the fitted curve at half-maximal effect; nearly all actives have a fitted effect of over 55% in size
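A cellular qHTS used chicken DT40 cells lacking endogenous Tdp1 but carrying stably transfected human TDP1. Compounds were applied without camptothecin, and cell growth kinetics were judged by ATP-dependent luminescence after ≥48 hr.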
IL1B secr inh: inhibitors of inflammasome signaling (IL-1 beta secretion); 360,000 compounds, 4.7% hits; THP-1 LPS/ATP IL-1B secretion, AlphaLISA, 16 h; hits give low values; AID 743279; activity change, % at 57.5 µM; in the data active = activity change below about -50%; inconclusive = mostly about -30% to -49%
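THP-1 cells pretreated 1 hr with compounds (up to 57.5 uM final), then stimulated with LPS (250 ng/mL final) plus ATP (1.25 mM final); secreted IL-1B measured by AlphaLISA after 16 hr, decreased signal indicating inhibition.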
HT1080 IDH1KD tx: toxicity to HT-1080 IDH1 knockdown cells (counter line). HT-1080 IDH1 knockdown viability, ATP luminescence, 48 h. Potency, µM (highest dose often 46.1 µM), for inactives: at the highest dose activity, negative = toxicity, actives largely listed as cytotoxic. 360,000 compounds, 2% hits;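 also: potency is read from the fitted curve at half-maximal effect; 0% = DMSO wells and -100% = cell-free medium wells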
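Assay cells: HT-1080 with IDH1 knockdown, 750 per well, RPMI/5% FBS. Exposure: 48 h at 37 °C following 2 h pre-incubation. Read: CellTiter-Glo luminescence; fitted concentration-response, curve class assigned.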
HT1080NT lethal: kills 2HG-producing HT-1080-NT fibrosarcoma cells | AID 686970 | Potency, µM (doses to about 46.1 µM), without a hit: at the top dose activity, negative = less viability, hits mostly cytotoxic | HT-1080-NT fibrosarcoma viability, CellTiter-Glo ATP luminescence, 48 h | 360,000 compounds, 1.6% hits;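 also: NT is the 2HG producing partner of a matched IDH1 knockdown line; potency is read from the fitted curve at half-maximal effect; 0% = DMSO-treated cells and -100% = media-only wells without cells; nearly all actives have a fitted effect of over 55% in size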
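HT-1080-NT; 750 cells/well; 5% FBS RPMI; 48 h compound, 37 degrees C; CellTiter-Glo luminescence; curve fitting and curve-class assignment.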
TDP1 cell CPT: DT40-hTDP1 cell growth loss with CPT. Potency, µM (top dose mostly 46.2 µM), for the others: at the top dose activity change, negative = growth inhibition, usual class: inhibitors. 420,000 compounds, 12% hits. AID 686979. chicken DT40 Tdp1-/-;hTDP1 cells + 20 nM CPT, ATP luminescence, 48 h; also: potency is read from the fitted curve at half-maximal effect; nearly all actives have a fitted effect of over 55% in size
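Chicken DT40 Tdp1-/- cells stably complemented with human TDP1 were seeded at 400 cells/well in medium containing 20 nM camptothecin, exposed to pin-transferred compounds, and grown at 37 °C for at least 48 hr. Viability was read as ATP luminescence.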
* hit, by the source's call; ? = inconclusive; nt = no result given. Sampled rows, rich in hits. Any-hit rate of the full collection: about 19%. Unless noted, calls follow the shape of the dose curve; as a rule, active = well fitted curve in the direction sought with a large enough effect; inconclusive = small, poorly fitted or top-dose-only effect, or another doubt; inactive = no such curve, though single readings can be large; an effect the other way counts as inactive or inconclusive. Unless noted, % is scaled to controls: 0 for no effect and ±100 for the full control effect.

SMILES	DT40 TDP1 no CPT	IL1B secr inh	HT1080 IDH1KD tx	HT1080NT lethal	TDP1 cell CPT
O=S(=O)(Nc1nnc(-c2ccccc2)s1)c1ccc(Cl)cc1	16µM*	9	-22%	-27%	?
COc1cc(OC)c2c(-c3cccc(-c4sccc4C(C)=O)c3)cc(=O)oc2c1	4.1µM*	27	3.7µM*	4.1µM*	3.7µM*
O=c1c2ccccc2nnn1CSc1nc2cc(Cl)ccc2c(=O)n1Cc1ccco1	-1%	20	2%	-4%	-19%
Cc1oc2ncnc(N3CCCCC3)c2c1C(=O)N1CCN(c2cccc(C(F)(F)F)c2)CC1	13µM*	nt	nt	nt	16µM*
CC(C)c1nnc(NC(=O)c2nc(S(=O)(=O)Cc3ccc(F)cc3)ncc2Cl)s1	4.1µM*	-105*	23µM*	26µM*	4.6µM*
O=C(CCS(=O)(=O)c1ccccc1)N(Cc1cccnc1)c1nc2c(Cl)cccc2s1	5.2µM*	nt	nt	nt	5.2µM*
CCCCCC1C(=O)N2C=C(c3ccccc3)c3ccccc3N2C1=O (configuration not stated)	-15%	-4	11%	5%	-16%
CCC1=NN(C(=O)c2ccccc2O)C(O)(c2ccccc2)C1 (configuration not stated)	12µM*	107	?	?	13µM*
O=C(N/N=C/c1cccn1-c1ccc([N+](=O)[O-])cc1)c1cccnc1	26µM*	38	?	-26%	13µM*
CCOc1ccc(OCc2cccc(C(=O)N3CCOCC3)c2)cc1	-30%	45	-3%	-8%	?
CCC(=O)N/C(N)=N/c1nc2ccccc2o1	?	29	21%	22%	?
CCOC(=O)c1ccc2[nH]c(CSc3nnc(-c4cccc(F)c4)n3C)cc(=O)c2c1	2%	nt	nt	nt	2%
CC(=O)Nc1cccc(-c2ccnc3c2CC(C(=O)NCCc2ccccc2)O3)c1 (configuration not stated)	2.9µM*	76	?	?	4.6µM*
COCCCNC(=O)C[C@H]1C[C@H](C(=O)N2CCOCC2)[C@@]2(CCC3CCCC3)c3[nH]c4ccc(Cl)cc4c3CCN2C1=O	?	-2	10%	6%	21µM*
Cc1noc(C)c1NC(=O)N(C)C[C@@H]1Oc2ccc(NS(=O)(=O)c3c(C)noc3C)cc2C(=O)N([C@H](C)CO)C[C@H]1C	8%	23	6%	-19%	-8%
CC12CCC(C(=O)N(CSC(=S)N/N=C\c3ccccc3)C1=O)C2(C)C (configuration not stated)	4.6µM*	21	-28%	4%	5.8µM*
Cc1onc(-c2ccccc2)c1C(=O)NC(=S)NNC(=O)c1ccc(O)cc1	13µM*	61	?	-15%	?
CCOc1ccc(NC(=O)C2CCCN(C)C2)cc1 (configuration not stated)	21%	-9	8%	0%	-7%
Cc1oc(-c2ccccc2F)nc1CN1CCC(C(=O)NC2CCCc3ccccc32)CC1 (configuration not stated)	?	-11	1%	-3%	15µM*
CC(=O)N1CCCc2ccc(NC(=O)c3ccc(OC(C)C)cc3)cc21	16µM*	nt	nt	nt	?
COc1ccc(CN2C(=O)c3ccccc3C2=O)cc1C(=O)Nc1ccccc1N1CCOCC1	16µM*	77	-12%	-9%	?
C[C@@H]1CN([C@@H](C)CO)C(=O)CCCn2nncc2CO[C@H]1CN(C)Cc1cccc(C(F)(F)F)c1	-2%	24	7%	0%	1%
CN(C)C(=O)c1ccc2c(c1[N+](=O)[O-])C(=O)c1ccccc1C2=O	5.8µM*	-5	-16%	-18%	2.9µM*
